Inconclusive results are not listed. A call without a number means that no potency is given here. Active and inactive are the calls of the source. The call rests on the fitted dose curve; in most records, active means well fitted cell-killing curve with a large enough effect; inconclusive means small, poorly fitted or top-dose-only effect, or effect the other way; inactive means flat fitted curve, though single readings scatter.
The molecules below were run on CAOV3 (assay: Primary qHTS to identify gynecologic anti-cancer compounds using libraries of approved drugs and bioactive compounds (AID 1345084; further: nearly all actives have a fitted effect of over 55% in size)). Conditions: Gynecologic cancer cell panel viability, ATPlite luminescence, 48 h; series mostly up to 57.5 µM.
Description: National Center for Advancing Translational Sciences [NCATS] Assay Overview: Chemotherapeutic drug responses vary from cancer to cancer and from patient to patient. These variations could be caused by a number of factors including patient genomic background, tumor mutations, tumor heterogeneity, and aspects of drug treatment. Chemotherapeutic drug resistance is also a common issue and can lead to ineffective treatment and patient death. Here we have profiled the cell killing effects of thousands of compounds to characterize the responses in three gynecological cancers, identify cancer-selective compounds, and understand the diversity of responses to these compounds from pan-cancer suppressors to single cell line selective compounds. In this assay, we screened a 7,914 compound drug library that included approved drug and bioactive compounds in six ovarian, three cervical, and […] placental cancer cell lines using the ATPlite assay for cell viability. […] The cervical cancer cell lines included HeLa, Ca Ski, and C-33 A. The placental cancer cell lines included JEG-3. HEK 293T cells were used as the control cell line to determine the selectivity index. ATPlite is a luminescence based assay reliant on the conversion of a luciferase substrate to light in the presence of ATP. As a cytotoxic compound will suppress growth and decrease the number of cells, the concentration of ATP will decrease, and less light signal will be detected in the well.
Assay Protocol Summary: 1,000 cells in 4 uL of media were dispensed into white, solid bottom 1536-well plates using a Multidrop Combi (Thermo Scientific). The Assay plates were incubated for 16 hours at 37 C with 5% CO2 in assay plates, followed by the addition of 23 nL of DMSO or drug dissolved in DMSO. Each compound was assayed in five concentrations (0.092, 0.46, 2.3, 11.5, and 57.5 uM), using the automated Wako 1536 Pin Tool workstation and incubated at 37 C with 5% CO2 48 hours. 4 uL of ATPlite, the ATP monitoring reagent, was then added to the each well of the assay plates using the Multidrop Combi reagent dispenser followed by incubation for 15 minutes at room temperature. The resulting luminescence was measured using the ViewLux plate reader.
With `OC[C@H]1O[C@@H](Oc2ccc(O)cc2)[C@H](O)[C@@H](O)[C@@H]1O` the Potency was “inactive”. In the case of `CCC1Nc2cc(Cl)c(S(N)(=O)=O)cc2S(=O)(=O)N1` (stereo not given), the Potency is reported as “inactive”. In the case of `O=S(c1cc(Cl)cc(Cl)c1O)c1cc(Cl)cc(Cl)c1O`, the Potency is reported as “inactive”. `C=CCN1CCc2nc(N)sc2CC1` was tested, and the Potency was “inactive”. In the case of `CCN1CCN(C(=O)N[C@@H](C(=O)N[C@@H]2C(=O)N3C(C(=O)O)=C(CSc4nnnn4C)CS[C@H]23)c2ccc(O)cc2)C(=O)C1=O`, the Potency is reported as “inactive”. `N#C/C(=C1\SCC(c2ccccc2Cl)S1)n1ccnc1` (stereo not given) was tested, and the Potency was “inactive”. `C[C@H]1[C@H]2CC[C@H]3[C@@H]4CC=C5C[C@@H](N(C)C)CC[C@]5(C)[C@H]4CC[C@]23CN1C` was tested, and the Potency was “inactive”. In the case of `CC(=O)NCCCCCC(=O)O`, the Potency is reported as “inactive”. `CCCCCCCCCCCCSCCOCCO` was tested, and the Potency was “inactive”. `CC[C@H](c1ccc(O)cc1)[C@@H](CC)c1ccc(O)cc1` was tested, and the Potency was “inactive”. For `CCCCOC(=O)CC(CC(=O)OCCCC)(OC(C)=O)C(=O)OCCCC`, the Potency was “inactive”. In the case of `CC(C)[N+](C)(C)CC(O)COc1cccc2ccccc12` (stereo not given), the Potency is reported as “inactive”. With `CC(C)(Cc1c[nH]c2ccccc12)NCC(O)COc1ccccc1C#N` (stereo not given) the Potency was “inactive”. With `CCCCCCCCCCCCCCC[C@H](O)[C@@H](N)CO` the Potency was “inactive”. For `CC(=O)Nc1ccc(S(=O)(=O)Nc2ccc([N+](=O)[O-])cc2)cc1`, the Potency was “inactive”. For `CCCCCCCCCCCCCCCCO`, the Potency was “inactive”. In the case of `O=C(c1ccc(F)cc1)C1CCN(CCn2c(=S)[nH]c3ccccc3c2=O)CC1`, the Potency is reported as “inactive”. For `CCCCCCCCOc1ccc(C(=O)c2ccccc2)c(O)c1`, the Potency was “inactive”. `CC(=O)Oc1ccc(C)cc1` was tested, and the Potency was “inactive”. For `c1ccc(CC2=NCCN2)cc1`, the Potency was “inactive”. For `COc1cc(N)c(Cl)cc1C(=O)NC1CCN(Cc2ccccc2)CC1`, the Potency was “inactive”. With `CCCN(CCC)S(=O)(=O)c1ccc(C(=O)O)cc1` the Potency was “inactive”. With `CO[C@H]1C=CO[C@@]2(C)Oc3c(C)c(O)c4c(O)c(c(/C=N/N5CCN(C)CC5)c(O)c4c3C2=O)NC(=O)/C(C)=C\C=C[C@H](C)[C@H](O)[C@@H](C)[C@@H](O)[C@@H](C)[C@H](OC(C)=O)[C@@H]1C` the Potency was “inactive”. In the case of `OC(C#CCN1CCCC1)(c1ccccc1)c1ccccc1`, the Potency is reported as “inactive”. `CCC(Cc1c(I)cc(I)c(N)c1I)C(=O)O` (stereo not given) was tested, and the Potency was “inactive”. `CCc1nn(CCCN2CCN(c3cccc(Cl)c3)CC2)c(=O)n1CCOc1ccccc1` was tested, and the Potency was “inactive”. `COc1ccc(S(=O)(=O)N2c3ccc(Cl)cc3[C@@](O)(c3ccccc3Cl)[C@H]2C(=O)N2CCC[C@@H]2C(N)=O)cc1OC` was tested, and the Potency was “inactive”. In the case of `O=C(Nc1cccc(C2=NCCN2)c1)Nc1cccc(C2=NCCN2)c1`, the Potency is reported as “inactive”. With `NS(=O)(=O)c1cc(C(=O)O)cc(N2CCCC2)c1Oc1ccccc1` the Potency was “inactive”. In the case of `COc1ccc(CCN(C)CCCN2CCc3cc(OC)c(OC)cc3CC2=O)cc1OC`, the Potency is reported as “inactive”. For `O=C1C(CCS(=O)c2ccccc2)C(=O)N(c2ccccc2)N1c1ccccc1` (stereo not given), the Potency was “inactive”. With `CCOc1ccc(NC(C)=O)cc1` the Potency was “inactive”. `O=C(O)C(Cc1cc(I)c(O)c(I)c1)c1ccccc1` (stereo not given) was tested, and the Potency was “inactive”. For `CCN(CC)CCOC(=O)C(Cc1cccc2ccccc12)CC1CCCO1` (stereo not given), the Potency was “inactive”. For `NC1CCN(c2nc3c(cc2F)c(=O)c(C(=O)O)cn3-c2ccc(F)cc2F)C1` (stereo not given), the Potency was “inactive”. In the case of `CC(=O)O[C@H]1C[C@@H]2CC[C@@H]3[C@H](CC[C@@]4(C)[C@H]3C[C@H]([N+]3(C)CCCCC3)[C@@H]4OC(C)=O)[C@@]2(C)C[C@@H]1N1CCCCC1`, the Potency is reported as “inactive”. In the case of `CCN(CC)CCNC(=O)COc1ccc(OC)cc1`, the Potency is reported as “inactive”. `O=C(O)CCc1nc2ccccc2[nH]1` was tested, and the Potency was “inactive”. For `CN1CCN(c2cc3c(cc2F)c(=O)c(C(=O)O)cn3-c2ccc(F)cc2)CC1`, the Potency was “inactive”. For `CCOC(=O)C(C#N)=C(c1ccccc1)c1ccccc1`, the Potency was “inactive”.

Source: PubChem BioAssay (NCATS)
